ChEMBL document CHEMBL3988442, “University of Dundee, Small-Polar-MMV Screening Library” (2021)
“And” between values parts separate entries of the source, which are not always exact repeats. Identical values can stand only once. Out of some 38,000 compounds screened, about 1,200 (3.2%) showed an effect of 50% or more. The median lay at about -58%. The sample holds strong results, similar compounds and a random draw of the others, so the mix is not that of the screen.

Tested on: Plasmodium falciparum
Assay: Calibr Malaria Delayed Death Assay SOP
Type: functional, organism-based
Design: scale not given: in the data most compounds retested in dose-response had high values
Conditions: concentration 4.99e-06 (unit not given; other assays of the set use mol/L)

Cc1c(C(C)NC2CCOCC2)cnn1-c1ccc(F)cc1F (stereo not drawn)
Percent Effect: -4.766%

COc1ccc2c(C)c(C(=O)NCCCc3csc(N)n3)oc2c1
Percent Effect: -56.16%

Cc1cc(C)c2[nH]c(C(=O)NCCN3CCCC3=O)c(C)c2c1
Percent Effect: -119.1%

Cc1ccc(CN2CCC3(CC2)CCN(Cc2ccco2)CC3)cc1.O=C(O)C(F)(F)F.O=C(O)C(F)(F)F
Percent Effect: 91.42%

COCC(=O)N1CCCC1c1csc(Nc2cnccn2)n1 (stereo not drawn)
Percent Effect: -55%

Cc1cc(C2CCCN2CCC(=O)N2CCc3sccc3C2)no1 (stereo not drawn)
Percent Effect: -5.731%

CC[C@H]1CN2CC[C@H]1C[C@@H]2CNC(=O)Nc1cccc(C#N)c1
Percent Effect: -82.85%

O=C(c1ccc(F)cc1)N1CCOC(c2nc(-c3ncccn3)no2)C1 (stereo not drawn)
Percent Effect: -155.2%

CCc1cnc(N)nc1NCCCn1cc(Cl)cn1
Percent Effect: 84.03%

CC(C)N1CCC2(CC1)C(=O)N(c1cccnc1)c1c(F)cccc12.Cl
Percent Effect: 48.28%

CO[C@H]1CCN(Cc2c(C)noc2C)[C@@H]2CN(Cc3ccncc3)C[C@H]12.O=C(O)C(F)(F)F.O=C(O)C(F)(F)F.O=C(O)C(F)(F)F
Percent Effect: -5.39%

COc1ccc(CNC(C)Cn2cccn2)c(OC)c1OC.Cl (stereo not drawn)
Percent Effect: -41.68%

CC(C)CC(Cc1cccc(Br)c1)C(=O)O (stereo not drawn)
Percent Effect: -132.5%

CNS(=O)(=O)c1cccc(C(C)NCc2ccco2)c1 (stereo not drawn)
Percent Effect: 0.2758%

Cc1nc(C)c(CC(=O)N2C[C@H]3CC[C@@H]2CN(c2cnccn2)C3)s1
Percent Effect: -79.94%

Fc1cnc(N2CCN3C[C@H](Oc4cccnc4)C[C@H]3C2)nc1.O=C(O)C(F)(F)F.O=C(O)C(F)(F)F.O=C(O)C(F)(F)F
Percent Effect: -67.51%

COc1nccc(N2CC[C@@H](N3CCCCCC3)[C@H](O)C2)c1C#N
Percent Effect: 51.1%

Clc1cc(CN2CCCN3CCCC3C2)c2ncccc2c1 (stereo not drawn)
Percent Effect: 88.94%

Cc1cc(CN2CCC(C3CCN(CCc4ccccc4)C3)CC2)[nH]n1 (stereo not drawn)
Percent Effect: 35.64%

CS(=O)(=O)N1CCCC12CCN(Cc1ccoc1)CC2
Percent Effect: -46.44%

CC1CCc2[nH]c(=O)c(C(=O)N3CCc4ccccc4C3)cc2C1 (stereo not drawn)
Percent Effect: -106.2%

COc1ccc(OC)c(NC(=O)c2cc3c([nH]c2=O)CCCC3=O)c1
Percent Effect: -53.3%

CCc1ccc(CN(C/C=C/c2ccccc2)CCOC)nc1
Percent Effect: 52.86%

COCC(O)CN(C)c1ccnc2cc(F)ccc12 (stereo not drawn)
Percent Effect: -53.9%

Nc1ccc(C(=O)N2C[C@@H]3CC[C@H](C2)N(Cc2ccccc2)C3)cn1
Percent Effect: -23.45%

Cc1c(C)n(Cc2ccncc2)c2nc3c(c(N)c12)CCCC3
Percent Effect: -16.59%

CC(c1ccc(F)c(F)c1)N1CCN(Cc2nccn2C)CC1 (stereo not drawn)
Percent Effect: -18.79%

CN1CCN(C(=O)c2occc2CN2C(=O)Cc3ccccc32)CC1
Percent Effect: 53.65%

CCCSc1nn(CCN(C)C)c2nc3sc(C)c(CC)c3c(=O)n12
Percent Effect: 46.83%

COCC1CC2(CCN(CC3CC3)CC2)CN1Cc1csc(C)n1.O=C(O)C(F)(F)F.O=C(O)C(F)(F)F (stereo not drawn)
Percent Effect: 52%

COC(=O)CN(C)Cc1cc(Br)cs1
Percent Effect: -75.79%

Cc1n[nH]cc1CNCC1(c2ccccc2Cl)CCOCC1
Percent Effect: 55.9%

CSCc1noc(CN2CC(Cc3ccccc3)CC2=O)n1 (stereo not drawn)
Percent Effect: -65.09%

O=C(Nc1cnn(Cc2ccc(F)cc2Cl)c1)C1CC1
Percent Effect: -1.724%

CCn1c(C)nnc1Sc1nn2cc(C)nc2s1
Percent Effect: -124.9%

NC1CCCN(Cc2cccc(C(F)(F)F)c2)C1=O (stereo not drawn)
Percent Effect: -34.65%

O=C(c1scc2c1OCCO2)N1CCOC(Cc2ccc(F)cc2)C1 (stereo not drawn)
Percent Effect: -16.04%

Cc1nc(N2CCCC2)ccc1NCc1ccccn1
Percent Effect: -6.068%

CCN1CCO[C@@H]2CN(S(=O)(=O)c3cccs3)CC[C@@H]2C1.O=C(O)C(F)(F)F
Percent Effect: 37.95%

CCC(=O)NCC(=O)NCC1(c2c(F)cccc2F)CCCC1
Percent Effect: 72.49%

c1cnc(NCc2noc3c2CN(c2cnccn2)CC3)nc1
Percent Effect: -103.6%

O=C(O)C(F)(F)F.O=C(c1ccoc1)N1CCOC2(COCCN(CC3CC3)C2)C1 (stereo not drawn)
Percent Effect: -22.12%

CCc1ccc2nc(NCCOCCO)cc(C)c2c1
Percent Effect: -140.8%

Nc1nnc(SCc2cc(=O)n3c4c(sc3n2)CCCC4)s1
Percent Effect: -2.534%

CCn1nc(C)c2nc(C(C)C)nc(NCc3ccccn3)c21
Percent Effect: 36.29%

COCC(=O)N1CCC2(CCN(Cc3ccc(C)cc3)CC2)CC1.O=C(O)C(F)(F)F
Percent Effect: -23.78%

Cc1n[nH]cc1CNC1(c2ccc(Br)cc2)CC1
Percent Effect: 18.93%

CN1CCN(C[C@@H]2CN(C(=O)NCC3CCCCC3)C[C@@H]2CO)CC1
Percent Effect: -32.18%

CC(C)(C#N)c1ccccc1CN(CCO)Cc1ccsc1
Percent Effect: -17.47%

Cc1cc(CN2CCN(c3ccc4nncn4n3)CC2)no1
Percent Effect: -4.981%

Fc1ccc(CN2CCC3(CC2)CCN(c2ncccn2)CC3)cc1.O=C(O)C(F)(F)F.O=C(O)C(F)(F)F
Percent Effect: 52.71%

CN(Cc1ccco1)[C@@H]1CN(Cc2cccnc2)C[C@@H]2CCCO[C@@H]21.O=C(O)C(F)(F)F.O=C(O)C(F)(F)F.O=C(O)C(F)(F)F
Percent Effect: 27.09%

Cc1ccccc1C(Nc1ncnc2c1CCNC2)c1ccccc1 (stereo not drawn)
Percent Effect: 22.99%

COc1cc2nc(NCc3ccc(C)nc3)nc(N)c2cc1OC
Percent Effect: 90.21%

Cc1cccc(SC2CCN(C(=O)CCNS(C)(=O)=O)CC2)c1
Percent Effect: -80.26%

Cc1noc(C)c1CN1C[C@@H]2C[C@@H](C)O[C@@H]2C1.O=C(O)C(F)(F)F
Percent Effect: -81.78%

FC(F)(F)c1cccc(OC2CCN(Cc3c[nH]cn3)CC2)c1
Percent Effect: 48.24%

Cc1cnc(C(NC(=O)NCc2nc(C3CC3)no2)C2CC2)s1 (stereo not drawn)
Percent Effect: -34.97%

CS(=O)(=O)CC(=O)N1C[C@H]2CCC[C@@]2(COCc2ccncc2)C1.O=C(O)C(F)(F)F
Percent Effect: -43.79%

CN(C)c1nc(NCCc2cnccn2)ncc1F
Percent Effect: -28.24%

COc1ccc(-c2noc(CN3CC(n4cc(C)cn4)C3)n2)cc1
Percent Effect: -35.96%

Cc1cc(NC(=O)Cc2ccc3c(c2)OCO3)n(C)n1
Percent Effect: -77.02%

CCCc1nnc([C@H]2CCN(Cc3ncc[nH]3)C2)o1
Percent Effect: -53.09%

CCc1cnc2c(c1NCc1ccc(OC)cc1)c(=O)n(C)c(=O)n2C
Percent Effect: -5.547%

Cc1[nH]nc(CCC(=O)N2CCc3c(nc[nH]c3=O)C2)c1C
Percent Effect: -169.9%

O=c1[nH]nc2c(S(=O)(=O)N3CCCCC3)cccn12
Percent Effect: -53.1%

Cc1cc(N2Cc3cnn(CCO)c3C2)nc(-c2ccccc2O)n1
Percent Effect: -189%

CC1=Nc2c(c(=O)[nH]n2C2CCCC2)C(c2cccnc2)S1 (stereo not drawn)
Percent Effect (4.99 µM): -22.61% and -27.75%

CN(CCC(N)=O)Cc1cc(Br)cs1
Percent Effect: -77.34%

O=C(NC[C@H]1OC[C@@H]2CCN(Cc3ccco3)C[C@@H]21)c1ccsc1.O=C(O)C(F)(F)F
Percent Effect: -100.7%

Cc1ccc(S(=O)(=O)NCCCN2CCC(O)CC2)cc1Cl
Percent Effect: 19.72%

CC1CCN(CC2(O)CCCN(Cc3cccc(F)c3F)C2=O)CC1 (stereo not drawn)
Percent Effect: -78.62%

Fc1ccc(CC2CCN(Cc3cscn3)CC2)cc1
Percent Effect: 50.2%

CSc1nc2ncc3c(=O)n(CCN4CCCCC4)ccc3n2n1
Percent Effect: -81.14%

O=C1CC(c2ccc3c(c2)OCO3)c2c(n3ccsc3nc2=O)N1 (stereo not drawn)
Percent Effect: -91.85%

O=C(NC1CCNCC1)C1(N2CCCCC2)Cc2ccccc2C1
Percent Effect: 62.66%

COc1cc(Cl)ccc1C(=O)N1CCCC(c2cc(C)[nH]n2)C1 (stereo not drawn)
Percent Effect: -107.6%

Cc1cc(C[C@@H]2CCC[C@H]2NCc2ccccc2F)on1.O=C(O)CC(O)(CC(=O)O)C(=O)O
Percent Effect: -9.902%

CNc1cc(C)nc(-c2cc(NC3CCNCC3)nc3[nH]ccc23)n1
Percent Effect: -52.32%

O=C(O)C(F)(F)F.O=C(O)C(F)(F)F.O=C1COC2(CCN(Cc3cccnc3)CC2)CN1c1ccccc1
Percent Effect: -17.97%

COc1cccc(CC2CCCN2CC(N)=O)c1 (stereo not drawn)
Percent Effect: -61.65%

COc1ccc(C(=O)C2CCCN(Cc3cccc(F)c3)C2)c(OC)c1 (stereo not drawn)
Percent Effect: 22.79%

Cc1ccc(CNCc2c[nH]nc2C(C)(C)C)c(OC2CCOC2)c1 (stereo not drawn)
Percent Effect: 54.5%

COc1ccc(CC(C)(O)CNC(=O)c2cccs2)cc1 (stereo not drawn)
Percent Effect: 88.99%

Cc1ncsc1C(=O)NCCNc1ncccn1
Percent Effect: -77.02%

Cc1ccc(CN2Cc3nnn(C)c3C(COCC(=O)N(C)C)C2)s1.O=C(O)C(F)(F)F (stereo not drawn)
Percent Effect: -90.04%

CC(C)N(CC(N)=O)C(=O)c1cnc(-c2ccc3c(c2)OCO3)s1
Percent Effect: -184.6%

COc1ncccc1NC(=O)NC(C)c1nncn1C (stereo not drawn)
Percent Effect: -34.42%

Cc1noc(Cl)c1CCC(=O)N1CCN(CC(C)(C)O)CC1
Percent Effect: -36.25%

Cc1ccc(NC(=O)CN2CCOCC2)c(F)c1
Percent Effect: -28.6%

CC(C)n1c2ccccc2c2c1cc(C(=O)O)n2C(=O)N(C)C
Percent Effect: -103.4%

Cc1nnc(NC(=O)CN2CCCC(c3ccn[nH]3)C2)s1 (stereo not drawn)
Percent Effect: 85.62%

CC(=O)N(C)c1nc(CN2CCCC2c2cnn(C)c2)cs1 (stereo not drawn)
Percent Effect: -87.18%

Cc1oncc1C(=O)N1CCC2(CCN(Cc3cccnc3)C2=O)C1.O=C(O)C(F)(F)F (stereo not drawn)
Percent Effect: -151.7%

CCOC(=O)[C@H]1[C@@H](O)C(=O)N(C)C12CCN(C(=O)C(CC)CC)CC2
Percent Effect: -15.32%

CCC(CO)N(Cc1cccs1)C(=O)CNS(=O)(=O)c1cccs1 (stereo not drawn)
Percent Effect: -105.8%

COc1ncc(C(=O)NCc2ccc(Br)cc2)cn1
Percent Effect: -41.11%

CCNC(=O)CN1CCC(OCC2CCCO2)CC1 (stereo not drawn)
Percent Effect: -42.16%

COCc1ncc(CN2CCC(Oc3ccc(OC)cc3)CC2)cn1
Percent Effect: -166.1%

CCCc1cncnc1N1CCC(NCc2ccc(O)cc2)CC1
Percent Effect: 48.9%

Cc1ccc(-c2ccc(C3CNCCO3)nc2)cc1.Cl (stereo not drawn)
Percent Effect: 82.68%

Cn1cc(C2CC(=O)NC23CCN(C(=O)C2CC=CC2)CC3)cn1 (stereo not drawn)
Percent Effect: -79.79%

CCOc1ccc2ccccc2c1CNCC1CCS(=O)(=O)C1.Cl (stereo not drawn)
Percent Effect: 73.94%

CS(=O)(=O)NCC1CCCCN1Cc1ccccc1C#N (stereo not drawn)
Percent Effect: -35.93%

CC(=O)c1ccc(Nc2nc(N)nc3c2nc(C)n3C)cc1
Percent Effect: -204.1%

CCn1cc(NC(=O)C2CCN(Cc3ccccc3)CC2)cn1
Percent Effect: -64.73%

COc1cc(CNCC(O)c2ccc(C)cc2)cc2c1OCCO2.Cl (stereo not drawn)
Percent Effect: 46.91%

COc1nccc(N2CC[C@H](N3CCOCC3)[C@H](CCCO)C2)c1C#N
Percent Effect: -24.24%

CCC(c1ccccc1)N1CCN(CCO)CC1 (stereo not drawn)
Percent Effect: -35.6%

Cc1nc(C2CCN(C)CC2)cc(N2CCOc3ccc(Cl)cc3C2)n1
Percent Effect: 69.39%

CN(C)C(=O)CCS(=O)(=O)Cc1cc(Cl)c2c(c1)OCO2
Percent Effect: -99.04%

COc1cc(N2CC[C@H](O)[C@@H]2Cc2ccccc2)ncn1
Percent Effect: -143.1%

O=C(Cc1ccc(F)cc1)NCC1CCN(Cc2ccsc2)CC1
Percent Effect: 35.08%
